The panel holds about 83,000 compounds, 20% with a hit somewhere; the sample as a whole holds those more often.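 The endpoint reported here, percent growth, reads 100 for growth as untreated, 0 for no net growth and -100 for all cells dead.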 Unmarked numbers belong to inactive results. Active and inactive are the calls of the source. Rule for the calls: active = growth percent below 10; inactive = the rest.
Key:
Test in all cases: NCI-60 one-dose screen, 48 h (100 = growth as untreated, 0 = no growth, -100 = all killed)
Conditions in all cases: 10 µM
RPMI-8226 leukemia = test system: RPMI-8226 leukemia
OVCAR-8 ovarian = test system: OVCAR-8 ovarian
OVCAR-5 ovarian = test system: OVCAR-5 ovarian
OVCAR-4 ovarian = test system: OVCAR-4 ovarian
SK-OV-3 ovarian = test system: SK-OV-3 ovarian
OVCAR-3 ovarian = test system: OVCAR-3 ovarian
HS 578T breast = test system: HS 578T breast
NCI/ADR-RES ovarian = test system: NCI/ADR-RES ovarian
T-47D breast = test system: T-47D breast
BT-549 breast = test system: BT-549 breast
MDA-MB-435 melanoma = test system: MDA-MB-435 melanoma
SW-620 colon = test system: SW-620 colon
MCF7 breast = test system: MCF7 breast
HCT-116 colon = test system: HCT-116 colon
HCC-2998 colon = test system: HCC-2998 colon
IGROV1 ovarian = test system: IGROV1 ovarian
KM12 colon = test system: KM12 colon

| Structure (SMILES) | growth (RPMI-8226 leukemia) | growth (OVCAR-8 ovarian) | growth (OVCAR-5 ovarian) | growth (OVCAR-4 ovarian) | growth (SK-OV-3 ovarian) | growth (OVCAR-3 ovarian) | growth (HS 578T breast) | growth (NCI/ADR-RES ovarian) | growth (T-47D breast) | growth (BT-549 breast) | growth (MDA-MB-435 melanoma) | growth (SW-620 colon) | growth (MCF7 breast) | growth (HCT-116 colon) | growth (HCC-2998 colon) | growth (IGROV1 ovarian) | growth (KM12 colon) |
| --- | --- | --- | --- | --- | --- | --- | --- | --- | --- | --- | --- | --- | --- | --- | --- | --- | --- |
| Cc1c(C(N)=O)sc2c1c(=O)n(Cc1ccccc1)c1nnc(-c3ccc(Br)cc3)n21 | 12.1% | 0.274% (active) | 48.6% | 40.2% | 33.2% | 49.5% | 73.6% | 6.12% (active) | 20.9% | 22.6% | 39% | 33.1% | 21.5% | 12.4% | 25% |  |  |
| O=C1/C(=C/c2cccc(F)c2)Cc2ccccc21 | 93.3% | 97.4% | 120% |  | 108% | 113% | 181% | 102% | 103% | 106% | 97.9% | 102% | 25.1% |  | 97.1% | 99.6% | 98.7% |
| Nc1cc(-c2ccc(Cl)cc2)nn1-c1nc2ccccc2nc1Cc1ccccc1 |  | 91.2% | 95% |  | 96.7% |  |  | 87.5% | 85.5% | 90.5% | 86.8% |  | 85.3% |  | 94.8% |  |  |
| O=C1c2ccccc2C(=O)N1CCCCNc1ccccc1 | 30.5% | 101% | 101% | 107% | 113% | 91% | 103% | 103% | 124% | 61.7% | 118% | 105% | 111% | 97.5% | 108% | 141% | 67% |
| CC(C)(C)c1nn(-c2ccccc2)c2c1CC1(CN2Cc2ccc(Cl)cc2)C(=O)c2ccccc2C1=O | 59.5% | 105% | 103% | 72.9% | 93.3% | 78.1% | 110% | 84.3% | 75.5% | 81.4% |  | 85.6% | 82.4% | 52.6% | 91.4% |  | 89.6% |
| COc1ccc(C(=O)CC(CC(=O)c2ccc(OC)cc2)c2c(C)nn(-c3ccccc3)c2Cl)cc1 |  |  | 91.8% | 101% | 109% | 115% | 94.4% | 95.5% | 109% | 92% | 91.9% | 102% | 95.4% | 88.9% | 109% | 104% | 98% |
| CC(=O)COc1ccc(Cl)cc1Cl | 86.7% | 107% | 112% | 116% | 122% | 120% | 117% | 111% | 98.7% | 111% | 102% | 97.2% | 104% | 99.1% | 109% |  | 113% |
| COc1cc(C2CC(c3cc(Cl)c(C)cc3O)=NN2c2ccc(S(N)(=O)=O)cc2)cc(OC)c1OC (centres undefined) | 11.9% | 34.4% | 19.4% | 33.1% | 14.5% | 20.7% | 30.3% | 3.9% (active) | -1.47% (active) | 30.9% | 20.9% | 18.8% | -15.4% (active) | -14.3% (active) | -20.6% (active) | 3.35% (active) | 2.06% (active) |
| CCOc1ccccc1/C=N\N=C(\N)N/N=C/c1ccccc1OCC | 27.1% | 39.1% | 93.4% | 71.8% | 10.3% | 7.41% (active) |  | 3.57% (active) | 14.8% | 36% | -3.3% (active) |  | 8.26% (active) | 24.9% |  |  |  |
| CCCCN1C(=O)CC(SC2CC(=O)N(CCCC)C2=O)C1=O (centres undefined) | 100% | 108% | 108% |  | 111% | 106% | 103% | 111% | 106% | 104% | 108% | 110% | 102% |  |  |  | 107% |
